Hit rate of the full screen: of about 16,000 compounds, about 5,800 (36%) were called active. Inconclusive results (about 23%) are left out. The list shows a part of the results. Values without a mark were called inactive. Calls come from the whole dose curve; as a rule, active = well fitted curve in the direction sought with a large enough effect; inconclusive = small, poorly fitted or top-dose-only effect, or effect the other way; inactive = no such curve, though single readings can be large or run the other way.
% is set by controls: 0 for no effect and ±100 for the full control effect.

Sequence of Cytochrome P450 2C19 (Homo sapiens) (P33261 whole entry, looked up): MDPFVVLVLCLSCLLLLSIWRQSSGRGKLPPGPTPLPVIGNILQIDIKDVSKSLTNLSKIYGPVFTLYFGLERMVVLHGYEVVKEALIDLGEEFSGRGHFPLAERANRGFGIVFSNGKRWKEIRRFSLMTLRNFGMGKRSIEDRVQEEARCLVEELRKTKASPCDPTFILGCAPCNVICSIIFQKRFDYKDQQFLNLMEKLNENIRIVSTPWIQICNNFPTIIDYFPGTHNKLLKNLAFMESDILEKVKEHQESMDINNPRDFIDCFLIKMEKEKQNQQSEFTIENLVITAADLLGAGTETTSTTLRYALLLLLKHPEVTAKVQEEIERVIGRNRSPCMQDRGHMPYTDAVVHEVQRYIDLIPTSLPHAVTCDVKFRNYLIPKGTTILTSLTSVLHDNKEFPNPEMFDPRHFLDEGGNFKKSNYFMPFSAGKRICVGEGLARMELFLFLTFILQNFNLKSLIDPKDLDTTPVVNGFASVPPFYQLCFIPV

The experiment addresses Cytochrome P450 2C19 (Homo sapiens) (UniProt P33261). In words: Cytochrome panel assay with activity outcomes. As to conditions: recombinant CYP, pro-luciferin dealkylation, luminescence, p450-cyp2c19; series mostly up to 57.1 µM; activity, negative = inhibition: at the top concentration.
For orientation: AC50 means the midpoint of the concentration-response curve, whichever way the signal moves. On to `COC(=O)c1scc(C)c1NC(=O)Cc1ccccc1`, for which the AC50 is 15.8 µM (active). The same measure, in the same setting: the same measure for `O=C(OCCNC(=O)c1ccc2ccccc2n1)c1ccc(F)cc1`: 7.94 µM (active); for `CC(C)Cn1c(SCC(=O)c2c(N)n(C)c(=O)n(C)c2=O)nc2ccccc21`: 7.94 µM (active). Turning to `NCc1ccc(S(N)(=O)=O)cc1`, the activity, negative = inhibition is 9.32% [at 25.6 µM].

Turning to `CC(C)NC(=O)N1CC2(CCN(C(=O)c3cc(C(F)(F)F)cc(C(F)(F)F)c3)CC2)C1`, the “activity, negative = inhibition” value is -25.6%. As for `O=C(O)[C@H]([C@H]1NCCS1)N1Cc2ccccc2C1`, the activity, negative = inhibition is -31.8% [at 11.4 µM]. Turning to `Cc1ccc(S(=O)(=O)Nc2nc(C)c(NC(=O)Nc3ccc(Cl)cc3Cl)s2)cc1`, the AC50 was 14.1 µM (active). Take `Cc1ccc(S(=O)(=O)NCCn2c(C)cc3ccccc32)cc1`: the AC50 was 1 µM (active). Consider `CC(C)OC(=O)C(CC(=O)O)N1CCOCC1` (stereo not given), for which the “activity, negative = inhibition” value was -11.3%. Turning to `CCc1c(C)nc2ncnn2c1NCCc1ccc(OC)cc1`, the AC50 is 3.55 µM (active). As to `CCC/C=C(\CCC)C(NS(=O)(=O)c1ccc(-c2ccccc2)cc1)c1ccc(C(=O)OC)cc1` (stereo not given), the AC50 was 1.26 µM (active).

`CN(C)c1ccc(C(c2ccc(N(C)C)cc2)c2ccc([N+](=O)[O-])cc2)cc1`: the “activity, negative = inhibition” value is -36.9% [at 11.4 µM]. The same measure, in the same setting: next, `O=C(O)CN(CCN(CC(=O)O)CC(=O)O)CCN(CC(=O)O)CC(=O)O`: -18.6%. For `COc1cc(C2C(C#N)=C(N)N(c3sc4c(c3C#N)CCCC4)C3=C2C(=O)CC(C)(C)C3)cc(OC)c1OC` (stereo not given), the AC50 is 10 µM (active).

Regarding `CCCCOC(=O)CCc1c(C)[nH]c(=O)c(C#N)c1C`, the AC50 was 10 µM (active). Same read-out and setting: next, `Cc1ccc(S(=O)(=O)CC#CCOC(=O)c2ccc([N+](=O)[O-])cc2)cc1`: 7.94 µM (active); `O=C(Cc1ccc(Cl)cc1)N1CCN(C(=O)c2ccco2)CC1`: 7.94 µM (active). Take `C[C@H]1CN(CCO)CCN1c1ccccc1`: the activity, negative = inhibition was 34.1% [at 11.4 µM]. On to `CO[C@@H]1COC(=O)C/C=C\[C@H](C)[C@H](OC)COC(=O)[C@H]2CCCN2C(=O)C/C=C\[C@H]1C`, for which the activity, negative = inhibition is 3.47% [at 11.4 µM].

Turning to `Cc1ccc(S(N)(=O)=O)cc1NC(=O)/C=C/c1cccs1`, the “activity, negative = inhibition” value is -24.6%. With `CCC(C(=O)c1ccccc1)N(C(=O)c1ccccc1Cl)N1C(=O)C2C3C=CC(C3)C2C1=O` (stereo not given), the half-maximal activity concentration (AC50) is 3.55 µM (active). As for `COc1cc(OC)c(C2C(C(=O)O)c3ccccc3C(=O)N2C)cc1OC` (stereo not given), the AC50 result was “inactive”. On to `N#CC(c1ccccc1F)(c1ncc(C(F)(F)F)cc1Cl)N1CCOCC1` (stereo not given), for which the half-maximal activity concentration (AC50) was 11.2 µM (active). On the same count and under the same terms, the same measure for `CC(=O)/C(=C\c1ccccc1F)C(=O)c1ccccc1`: 2 µM (active); for `Cc1ccc2c(c1)C(=O)[C@@]1(O)CCN(c3ccccc3)C1=N2`: 7.94 µM (active). Regarding `COc1ccc(-c2nc3cnc(OC)nc3n(CCc3ccccc3)c2=O)cc1`, the “activity, negative = inhibition” value was -22.4%.

For the compound `Cc1ccc(-c2ncccc2OC(=O)C23CC4CC(CC(C4)C2)C3)cc1`, the AC50 was 14.1 µM (active). With `COc1ccccc1N1CCN(C(=O)C(NS(=O)(=O)c2cccs2)c2ccccc2)CC1` (stereo not given), the AC50 is 3.16 µM (active). Consider `O=C(c1ccco1)N(CCC(c1ccccc1)c1ccco1)Cc1ccco1` (stereo not given), for which the AC50 is 3.98 µM (active).

Take `Cn1c(N)c(N=Nc2ccc(S(N)(=O)=O)cc2)c(=O)n(C)c1=O`: the “activity, negative = inhibition” value was 76% [at 11.4 µM]. Regarding `Cc1c(Br)c([N+](=O)[O-])nn1C(C)C(=O)Nc1nccs1` (stereo not given), the AC50 was 10 µM (active). With `COCC(=O)N1CCC2(CC1)CCN(C(=O)NC(C)C)CC2`, the “activity, negative = inhibition” value was -30.3%. On the same count and under the same terms, the same measure for `O=C1NC(=O)C(c2ccccc2)(c2ccccc2)N1`: 10.9%. `CN(C)Cc1ccccc1-c1cncnc1NC1CC1`: the “activity, negative = inhibition” value was -12.7%. On to `Cn1c(=O)c2[nH]c(-c3ccccc3)nc2n(C)c1=O`, for which the “activity, negative = inhibition” value was 29.4%. In the case of `CSc1nc(-c2ccc(C)cc2)[nH]c1S(=O)(=O)c1ccccc1`, the AC50 is 8.91 µM (active). Still for that read-out and setting: next, `O=C(Nc1ccccc1)OCc1cc(-c2ccc(Cl)cc2)on1`: 2 µM (active); `CC(CCc1ccccc1)NC(=O)/C=C/c1ccccc1` (stereo not given): 8.91 µM (active); `COc1ccccc1-c1cncnc1NCc1cccnc1`: 3.16 µM (active). Regarding `Cc1ccc(C(=O)O/N=C\c2ccc(N3CCCCC3)c([N+](=O)[O-])c2)cc1`, the AC50 was 1.58 µM (active).

For the compound `CC(C)(C)c1ccc(C(=O)N2CCC(C(=O)NCCC3=CCCCC3)CC2)cc1`, the AC50 was 15.8 µM (active). Turning to `COCCNc1ncnc2ccc(-c3ccccc3OC)cc12`, the AC50 was 5.01 µM (active). For the compound `CCOC(=O)CCCN`, the activity, negative = inhibition was 31.2% [at 11.4 µM]. Take `CC1CCCN(C/C=C/c2ccccc2[N+](=O)[O-])C1` (stereo not given): the AC50 is 8.91 µM (active). `O=S1(=O)N[C@H]2CC[C@@H]3NS(=O)(=O)N[C@H]4CC[C@H](N1)N4S(=O)(=O)N23`: the activity, negative = inhibition is 11.2% [at 11.4 µM].
